In PubChem BioAssay AID1626 (SRMLSC, 2009):
The whole screen tested about 220,000 compounds, of which about 2,000 (0.91%) were called active. About 2% were inconclusive and are not listed. A selection follows. Entries with a potency or affinity are not part of this list. Unmarked numbers belong to inactive results. No stated cut-off is given here; in the data, inconclusive means inhibition above about 80% without an active follow-up result; inactive means below that; test concentration not stated here.

Test: M. tuberculosis H37Rv growth inhibitors, H37Rv strain (AID 1626);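 further: bacteria incubated seven days before Alamar blue readout; 0% = bacteria only wells and 100% = bacteria with antibiotic wells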
Details: hits give high values, concentration not given here

Compared with CCOC(=O)c1oc2cccc(O)c2c1CN1CCOCC1, O=C(Cn1cnc2c(nnn2-c2ccccc2)c1=O)N1CCOCC1 is higher in inhibition: 1.91% for the first, 3.36% for the second.

First: CC(=N/O)/C(=N\O)c1ccc(C)o1
Second: Cc1ccc(-c2ccc(NC(=O)C3C4C=CC(C4)C3C(=O)O)cc2)o1 (stereo not drawn)
The inhibition of the first is lower: 5.71% for the first, 66.8% for the second.

First: O=C1CC(N2CCN(Cc3ccc4c(c3)OCO4)CC2)C(=O)N1c1cccc2ccccc12 (stereo not drawn)
Second: Cc1ccccc1CN1CCN(c2ccc(Cl)cc2)CC1
The inhibition of the first is lower: -7.76% for the first, 6.57% for the second.

First: CCOC(=O)c1c(NC(=O)COC(=O)c2cc(OC)c(OC)cc2[N+](=O)[O-])sc(C)c1C
Second: COc1cc(NC(=O)c2ccc([N+](=O)[O-])cc2)ccc1NC(=O)C(C)C
The inhibition of the first is lower: 0.78% for the first, 2.5% for the second.

Going from O=C(Nc1ccc(Cl)cc1)N1CCCC1 to O=C(Nc1cccc(Cl)c1)N1CCCC1, the inhibition falls from 1.26% to -2.82%.

Going from N#Cc1c(-c2ccc(Cl)cc2Cl)nc2n(c1=O)CCS2 to COCCCN(CCC#N)C(=O)c1c(-c2c(Cl)cccc2Cl)noc1C, the inhibition falls from -1.19% to -10.4%.

Compared with CCOc1ccc(-n2c(C)nc3c(cnn3-c3ccc(Cl)cc3)c2=O)cc1, COc1ccc2nc(/N=C/c3c(C)[nH]n(-c4ccc(C)cc4)c3=O)sc2c1 is higher in inhibition: -1.94% for the first, 33% for the second.

Compared with Cc1ccccc1OCC(=O)Nc1ccc(N2CCN(S(C)(=O)=O)CC2)cc1, Cc1ccc(OCC(=O)Nc2ccc(N3CCN(C(=O)c4ccc(C)cc4)CC3)cc2)cc1 is higher in inhibition: -6.69% for the first, -3.04% for the second.

Going from CCOC(=O)N1CCN(c2cc(C)nc3nc(C)nn23)CC1 to CC1CCN(CCCNC(=O)COc2cc(=O)n(C)c3ccccc23)CC1, the inhibition rises from -2.69% to -0.28%.

Going from CSc1cccc(NC(=O)CSc2ccc(C)cc2)c1 to COc1cccc(NC(=O)CSc2nnc(C)s2)c1, the inhibition falls from 52.9% to -3.98%.

Compared with CCSCc1nnc(SCC(=O)Nc2ccc(OC)cc2)n1C, CCSCc1nnc(SCC(=O)Nc2cccc(C(C)=O)c2)n1C is lower in inhibition: 7.37% for the first, -4.22% for the second.

First: Nn1c(CN2CCCCC2)nc2ccccc2c1=O
Second: OC(COc1ccc(OCc2ccccc2)cc1)CN1CCCCC1 (stereo not drawn)
The inhibition of the first is higher: 4.4% for the first, 3.57% for the second.

Compared with Cc1csc(NC(=O)CS(=O)(=O)c2ccccc2)n1, Cc1ccc(S(=O)(=O)NC(CC(C)C)C(=O)Nc2nccs2)cc1 (stereo not drawn) is lower in inhibition: -3.27% for the first, -11.9% for the second.

First: O=C(OCC(=O)N1CCCCCC1)c1ccc([N+](=O)[O-])cc1Cl
Second: Cc1cc([N+](=O)[O-])ccc1NC(=O)c1cccc(NC(=O)C(C)C)c1
The inhibition of the first is higher: 20.3% for the first, 10.8% for the second.

Compared with Cc1ccccc1OCc1nnc(SCC(=O)NCc2ccco2)n1C, O=C(CN1CCN(Cc2ccccc2Cl)C1=O)NCc1ccccn1 is higher in inhibition: -6.74% for the first, 1.55% for the second.

First: COc1ccccc1NCC(O)Cn1c2ccccc2c2ccccc21 (stereo not drawn)
Second: CCn1c(-c2ccccc2)c(C(=O)CCl)c2ccccc21
The inhibition of the first is lower: 2.53% for the first, 76.1% for the second.

Going from COc1ccc(CCNCC(O)Cn2ccc3ccccc32)cc1OC (stereo not drawn) to Cn1cc(C(=O)Cc2ccccc2)c2ccccc21, the inhibition rises from -9.67% to 0.26%.

Compared with CC(C)N(Cc1cc2ccccc2[nH]c1=O)C(=O)c1cccnc1, O=C(NCCc1c[nH]c2ccccc12)c1cnccn1 is higher in inhibition: -8.2% for the first, 2.35% for the second.

Going from COc1ccc(S(=O)(=O)N2C(=O)/C(=C3\SC(N)=NC3=O)c3ccccc32)cc1 to CC(=O)N(C1=C(N2CCOCC2)C(=O)c2ccccc2C1=O)c1ccc(C(=O)O)cc1, the inhibition rises from -3.28% to -1.19%.

Going from CCCCOc1ccc(-c2nc(/C=N/c3nccs3)c(O)o2)cc1 to Oc1oc(-c2ccccc2)nc1/C=N/c1nccs1, the inhibition falls from 25.4% to -8.45%.

Compared with COc1ccc2nc(/N=C/c3c(C)[nH]n(-c4ccc(C)cc4C)c3=O)sc2c1, COc1ccc(NC(=O)CCSc2nnc(C)s2)cc1 is lower in inhibition: 6.1% for the first, -0.89% for the second.

Compared with N/C(=N\OS(=O)(=O)c1ccc(Cl)cc1)c1cccnc1, FC(F)(F)c1nnc(-c2ccccc2)nc1Sc1ccc(Cl)cc1 is higher in inhibition: -1.48% for the first, 36.4% for the second.

Going from Cc1nn2c(N)c(C#N)cnc2c1-c1ccccc1 to COCc1nn2c(N)c(C#N)cnc2c1-c1ccccc1, the inhibition rises from -6.08% to 4.73%.

Compared with O=[N+]([O-])c1ccc(C(O)C(CO)NC(=S)Nc2ccccc2)cc1 (stereo not drawn), Cc1ccc(NC(=S)NC(CO)C(O)c2ccc([N+](=O)[O-])cc2)cc1 (stereo not drawn) is lower in inhibition: -0.74% for the first, -9.71% for the second.

Going from Cn1c(-c2ccccc2)c(C(=O)CC#N)c2ccccc21 to Cn1cc(C(N)=O)c2ccccc21, the inhibition falls from 7.31% to -2.82%.

First: CC(=O)Nc1ccc(S(=O)(=O)N2CCCC(C(=O)O)C2)cc1 (stereo not drawn)
Second: FC(F)(F)c1nnc(-c2ccccc2)nc1N1CCCC1
The inhibition of the first is higher: 0.58% for the first, -1.21% for the second.

Going from Cc1ccc(Sc2nc(-c3ccccc3)nnc2C(F)(F)F)cc1 to Fc1ccc(Oc2nc(-c3ccccc3)nnc2C(F)(F)F)cc1, the inhibition falls from 13.4% to -3.97%.

Going from FC(F)(F)c1cccc(Oc2nc(-c3ccccc3)nnc2C(F)(F)F)c1 to CNc1nc(-c2ccccc2)nnc1C(F)(F)F, the inhibition falls from 8.03% to -2.77%.

First: COC(=O)CC/C(O)=C1/C(=N)CC(C)(C)CC1=O
Second: CCNC(=O)/C=C1\NC(C)(C)Cc2c1ccc1ccccc21
The inhibition of the first is lower: -9.88% for the first, -3.91% for the second.

Going from O=C(CCn1c(=O)c2sccc2n(CC(=O)OCc2ccccc2)c1=O)NCc1ccccc1 to CC(=O)N(Cc1ccc(F)cc1)C1=C(NCCc2ccccc2)C(=O)c2ccccc2C1=O, the inhibition rises from -4.57% to 16.5%.

Compared with CCC(=O)N(C1=C(NC)C(=O)c2ccccc2C1=O)C(C)C, CCC(=O)N(C1=C(NC(C)C)C(=O)c2ccccc2C1=O)C(C)C is higher in inhibition: 2.12% for the first, 3.87% for the second.

O=C1OCCC1Sc1nc2ccccc2s1 (stereo not drawn) showed an inhibition of 6.97%.
